Experimental data taken from PubChem BioAssay AID743320 (Broad Institute, 2014).
Measured potencies and affinities stand elsewhere. Unmarked numbers belong to inactive results.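 How the source made its calls: active means signal drop whose fitted half-maximal potency is at most twice the top valid dose tested; inconclusive means flat curve inhibiting 30 to 70 percent, or a poor fit; inactive means the rest.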

target: Endoplasmic reticulum aminopeptidase 2 (Homo sapiens) (UniProt Q6P179); assay: ERAP2 aminopeptidase inhibitors, dose response, selectivity assay for selective ERAP1 modulator project, biochemical, fluorescence plate reader, cherry-picked, set 2 (AID 743320); conditions: recombinant ERAP2, Arg-AMC fluorescence, 1 h; series mostly up to 11 µM; activity change, negative = inhibition: at the top concentration
Sequence (Q6P179 whole entry, looked up): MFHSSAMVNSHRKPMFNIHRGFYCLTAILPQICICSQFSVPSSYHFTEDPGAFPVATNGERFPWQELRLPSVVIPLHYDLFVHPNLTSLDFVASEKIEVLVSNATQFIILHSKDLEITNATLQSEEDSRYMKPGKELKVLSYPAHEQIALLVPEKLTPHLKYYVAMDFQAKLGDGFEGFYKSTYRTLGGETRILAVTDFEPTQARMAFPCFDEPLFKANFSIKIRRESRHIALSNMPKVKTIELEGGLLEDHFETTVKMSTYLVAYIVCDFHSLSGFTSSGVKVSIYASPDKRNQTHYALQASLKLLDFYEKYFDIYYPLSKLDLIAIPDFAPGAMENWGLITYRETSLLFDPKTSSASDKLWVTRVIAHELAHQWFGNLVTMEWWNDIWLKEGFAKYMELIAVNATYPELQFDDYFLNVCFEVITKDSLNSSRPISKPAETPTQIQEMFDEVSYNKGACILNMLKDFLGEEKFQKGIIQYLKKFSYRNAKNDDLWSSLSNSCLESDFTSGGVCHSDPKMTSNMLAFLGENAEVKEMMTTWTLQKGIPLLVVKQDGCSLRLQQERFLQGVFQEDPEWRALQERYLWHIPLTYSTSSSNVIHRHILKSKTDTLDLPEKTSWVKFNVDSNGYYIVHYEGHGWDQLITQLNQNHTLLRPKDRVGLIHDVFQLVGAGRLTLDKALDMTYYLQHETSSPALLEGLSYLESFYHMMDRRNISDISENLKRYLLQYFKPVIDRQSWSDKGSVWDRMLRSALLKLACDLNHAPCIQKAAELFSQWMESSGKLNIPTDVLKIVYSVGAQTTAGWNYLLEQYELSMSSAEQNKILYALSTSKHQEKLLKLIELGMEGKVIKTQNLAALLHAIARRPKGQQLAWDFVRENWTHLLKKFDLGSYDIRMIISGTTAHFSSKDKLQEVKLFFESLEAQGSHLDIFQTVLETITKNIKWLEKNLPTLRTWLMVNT

Compound	activity change, negative = inhibition
CCC(=O)N(C)C[C@H]1Oc2ncc(C#Cc3ccncc3)cc2C(=O)N([C@H](C)CO)C[C@H]1C	-5.99%
C[C@@H]1CCCCO[C@@H](CN(C)Cc2ccc(C(=O)O)cc2)[C@H](C)CN([C@@H](C)CO)C(=O)c2cc(NS(=O)(=O)c3ccc(Cl)cc3)ccc2O1	24.2%
CCCNC(=O)C[C@@H]1CC[C@@H]2[C@H](COC[C@H](O)CN2C(=O)Nc2cccc(Cl)c2)O1	22.2%
C[C@@H]1CCCCO[C@@H](CN(C)Cc2ccc3c(c2)OCO3)[C@@H](C)CN([C@@H](C)CO)C(=O)c2cc(NS(=O)(=O)c3ccccc3)ccc2O1	12.7% [at 5.6 µM]
COc1ccc(S(=O)(=O)N(C)C[C@@H]2Oc3ncccc3C(=O)N([C@H](C)CO)C[C@@H]2C)cc1	11.3% [at 5.6 µM]
C[C@H](CO)N1C[C@H](C)[C@H](CN(C)CC2CCCCC2)Oc2c(NC(=O)Nc3ccc4c(c3)OCO4)cccc2C1=O	-0.254%
Cc1ccc(-c2cc(C(=O)N3CCCC3)c3ccccc3n2)s1	133%
C[C@@H]1CCCCO[C@@H](CN(C)Cc2ccccc2)[C@H](C)CN([C@H](C)CO)C(=O)c2cc(NS(=O)(=O)c3cccs3)ccc2O1	6.39%
Cc1noc(C)c1S(=O)(=O)Nc1ccc2c(c1)C(=O)N([C@H](C)CO)C[C@H](C)[C@H](CN(C)Cc1ccc3c(c1)OCO3)OCCCC[C@@H](C)O2	11.2% [at 10 µM]
C[C@@H]1CCCCO[C@@H](CN(C)Cc2ccc3c(c2)OCO3)[C@@H](C)CN([C@H](C)CO)C(=O)c2cc(NS(=O)(=O)c3cccs3)ccc2O1	1.03%
C[C@@H]1CCCCO[C@@H](CN(C)C(=O)CCC(F)(F)F)[C@@H](C)CN([C@@H](C)CO)C(=O)c2cc(NS(=O)(=O)c3ccccc3)ccc2O1	14.4% [at 2.6 µM]
C[C@H](CO)N1C[C@H](C)[C@H](CN(C)Cc2ccc(C(=O)O)cc2)Oc2c(NC(=O)Nc3ccccc3)cccc2C1=O	22.8%
COc1ccc(NC(=O)Nc2ccc3c(c2)C(=O)N([C@H](C)CO)C[C@@H](C)[C@@H](CN(C)Cc2ccc(C(=O)O)cc2)OCCCC[C@@H](C)O3)cc1	2.96%
COc1ccc(CN(C)C[C@@H]2OCCCC[C@@H](C)Oc3ccc(NS(=O)(=O)c4c(C)noc4C)cc3C(=O)N([C@@H](C)CO)C[C@@H]2C)cc1	-1%
Cc1ccccc1-c1ccc2c(c1)O[C@@H](CN(C)Cc1ccc(C(=O)O)cc1)[C@@H](C)CN([C@H](C)CO)S2(=O)=O	8.67%
Cc1noc(C)c1NC(=O)N(C)C[C@@H]1Oc2c(NC(=O)Nc3ccccc3)cccc2C(=O)N([C@H](C)CO)C[C@@H]1C	10.6%
COc1ccc(NC(=O)Nc2cccc3c2O[C@H](CN(C)Cc2ccc(C(=O)O)cc2)[C@H](C)CN([C@H](C)CO)C3=O)cc1	15.1%
COc1ccc(CN(C)C[C@H]2OCCCC[C@@H](C)Oc3ccc(NS(=O)(=O)c4cccs4)cc3C(=O)N([C@@H](C)CO)C[C@H]2C)cc1	2.79%
CCCN(C)C[C@@H]1OCCCC[C@@H](C)Oc2ccc(NS(=O)(=O)c3ccc(C)cc3)cc2C(=O)N([C@H](C)CO)C[C@@H]1C	6.04% [at 10 µM]
Cc1c(O)ccc2c(CN3CCN(Cc4ccccc4)CC3)cc(=O)oc12	408%
C[C@@H]1CCCCO[C@H](CN(C)Cc2ccc(C(=O)O)cc2)[C@@H](C)CN([C@H](C)CO)C(=O)c2cc(NC(=O)Nc3ccc(C(F)(F)F)cc3)ccc2O1	2.62%
CCCNC(=O)C[C@H]1CC[C@@H]2[C@H](COC[C@H](O)CN2C(=O)Nc2cccc(Cl)c2)O1	19.4%
CCCN(C)C[C@@H]1OCCCC[C@@H](C)Oc2ccc(NS(=O)(=O)c3cccs3)cc2C(=O)N([C@H](C)CO)C[C@@H]1C	11%
CCCN(C)C[C@@H]1OCCCC[C@@H](C)Oc2ccc(NS(=O)(=O)c3ccc(OC)cc3)cc2C(=O)N([C@H](C)CO)C[C@@H]1C	15.1% [at 8 µM]
Cc1ccc2nc3c(cc(C(=O)NCc4ccccc4)c(=N)n3CCCn3ccnc3)c(=O)n2c1	182%
O=C(Nc1ccc(C(F)(F)F)cc1)N1[C@@H]2CNC[C@H]1C2c1ccc(-c2ccncc2)cc1 (some centres undefined)	1.51%
CCCCc1cc(=O)oc2cc(O)ccc12	498%
C[C@@H]1CCCCO[C@H](CN(C)Cc2ccccc2)[C@H](C)CN([C@H](C)CO)C(=O)c2cc(NS(=O)(=O)c3ccccc3)ccc2O1	22.4%
Cc1noc(C)c1S(=O)(=O)Nc1ccc2c(c1)C(=O)N([C@H](C)CO)C[C@@H](C)[C@@H](CN(C)CC1CCCCC1)OCCCC[C@@H](C)O2	1.44%
